# Experimental data: ChEMBL document CHEMBL3988442, “University of Dundee, Small-Polar-MMV Screening Library” (2021)
# Target: T1, Aspartate--tRNA(Asp/Asn) ligase (Mycobacterium tuberculosis (strain ATCC 25618 / H37Rv)) (UniProt P9WFW3); also: in the data most compounds retested in dose-response had high values
# T1 sequence (whole entry): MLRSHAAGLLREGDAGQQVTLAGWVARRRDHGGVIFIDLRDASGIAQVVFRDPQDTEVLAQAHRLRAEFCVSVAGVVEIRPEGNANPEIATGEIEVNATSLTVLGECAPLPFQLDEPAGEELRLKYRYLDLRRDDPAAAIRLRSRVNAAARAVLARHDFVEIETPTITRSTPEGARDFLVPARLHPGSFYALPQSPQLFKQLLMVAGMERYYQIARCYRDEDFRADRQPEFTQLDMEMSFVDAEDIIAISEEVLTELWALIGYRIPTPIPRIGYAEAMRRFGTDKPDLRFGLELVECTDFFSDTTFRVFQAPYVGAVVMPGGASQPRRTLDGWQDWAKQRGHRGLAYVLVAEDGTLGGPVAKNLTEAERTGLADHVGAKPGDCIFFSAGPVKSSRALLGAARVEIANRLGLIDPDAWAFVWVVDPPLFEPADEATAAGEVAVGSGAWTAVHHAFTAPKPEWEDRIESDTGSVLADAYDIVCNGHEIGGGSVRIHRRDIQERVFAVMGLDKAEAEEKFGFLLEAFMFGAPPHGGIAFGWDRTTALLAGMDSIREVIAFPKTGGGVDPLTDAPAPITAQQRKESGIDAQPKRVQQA
# Experiment: Assay for Asp RNA synthetase-1 from Mycobacterium tuberculosis
# Format: functional
# Parameters: scale not given: direction of the effect not stated beside the values
# Settings: 30 µM
row,Compound,Percent Effect
1,CN1CC(c2ccccc2)CC12CCN(C(=O)c1cncc(Cl)c1)CC2 (stereo not given),0.408%
2,Cc1cn2c(n1)CCC(NC(=O)c1cc(C(C)C)no1)C2 (stereo not given),-4.01%
3,Cc1nc2ccccn2c1CN(Cc1cccnc1)CC1CCCO1 (stereo not given),8.51%
4,CCNC(=O)N1CCN(C(=O)c2cc(Cl)cc3cccnc23)CC1,-3.21%
5,CN(C)S(=O)(=O)N1CCC2(CCCN(Cc3ccc(F)cc3)C2=O)C1 (stereo not given),-2.05%
6,Cc1nc(C)n(CC2CCCN2Cc2cn(-c3ccccc3)nn2)n1 (stereo not given),-2.81%
7,CC(=O)N1CCc2c(nc(-c3ccncc3)nc2N(C)CC(O)CO)C1 (stereo not given),-1.07%
8,Cn1ccc(C(=O)NCc2cccc(NC(=O)C3CCC3)c2)cc1=O,-0.879%
9,O=C(c1cccnc1)N1C[C@@H]2CC[C@H](C1)N(Cc1cccc(Cl)c1F)C2,9.03%
10,CS(=O)(=O)NC1CCN(C(=O)NCCNc2ccccn2)CC1,3.96%
11,CCC(=O)N(C)CC(=O)Nc1ccc(Br)cn1,-3.04%
12,O=C(NS(=O)(=O)c1ccccc1Cl)c1cccc2c1OCCO2,-6.15%
13,c1ccc(-c2nc(CN3CCc4c(ncn4C4CC4)C3)cs2)cc1,4.49%
14,COc1cccc(C2CCCN2Cc2nc3c(cnn3C)c(=O)[nH]2)c1 (stereo not given),-4.03%
15,CN(C)C(=O)CN1CCCC2(CCN(c3ccsc3)C2=O)C1 (stereo not given),2.4%
16,Cc1nn(C)c(C)c1C(=O)N1CCOCC1CC(=O)c1ccco1 (stereo not given),1.17%
17,CNC(=O)[C@H]1C[C@@H]2CN(C(=O)Nc3ccc(F)cc3)C[C@H]1O2,-1.56%
18,COc1cccc(OCC2CCCN(C3CCN(C(C)=O)CC3)C2)c1 (stereo not given),4.72%
19,CCOc1ccc(-c2ccnc(CC)n2)cc1C(=O)O,-3.09%
20,Cc1cc(C)n(CC2CCCCN2C(=O)c2ccc3c(c2)OCO3)n1 (stereo not given),-5.57%

row,Compound,Percent Effect
1,CCOC(CC)C(=O)NCCC(=O)N1CCN(c2ncccn2)CC1 (stereo not given),1.17%
2,COCc1ncc(CN2CCC(Oc3ccccc3OC)CC2)cn1,0.276%
3,CCc1ccc(CN2CCC3(CC2)CC(N2CCN(C)CC2)CO3)cc1 (stereo not given),2.64%
4,Cc1nn(-c2ccccc2)nc1C(=O)N1CCCC1c1cnn(C)c1 (stereo not given),2.1%
5,CCOc1cccc(C(C)NC(=O)N2CCC(C(N)=O)CC2)c1 (stereo not given),-2%
6,Cc1nn(C)c(N2CCOCC2)c1CNCc1ccnc(N(C)C)c1,-1.27%
7,Cc1ncsc1C(=O)N(C)Cc1cccc(Cl)c1,-1.26%
8,CCOc1ccccc1OC1CCN(C(=O)c2nc(=O)[nH][nH]2)CC1,-1.63%
9,O=C(NS(=O)(=O)c1cc(Cl)sc1Cl)c1cccc2c1OCCO2,1.84%
10,CC(C)N(C)Cc1cn2c(n1)CN(Cc1ccsc1)CC2,1.89%
11,Cc1ncsc1-c1nnc(C2CCN(CC3CCCCC3)CC2)o1,-2.81%
12,O=C(NC1CCCN(c2ncccn2)C1)c1ccoc1 (stereo not given),-4.64%
13,O=C(NCc1ccco1)[C@H]1C[C@H]2OCC[C@H]2N(S(=O)(=O)C2CC2)C1,0.786%
14,O=C(NCCc1cccs1)[C@H]1CO[C@H]2CCNC[C@H]2C1,2.09%
15,CN(Cc1ccccc1)CC1(O)CCCN(CC(C)(C)C)C1=O (stereo not given),-7.46%
16,Cc1noc([C@@H]2CC[C@@H]3[C@@H](CCN3S(=O)(=O)c3cccnc3)O2)n1,0.127%
17,CCN(CC(=O)NC)S(=O)(=O)N1CCCCCC1,1.14%
18,CCC(CC)NC(=O)Cn1nc(C)nc1-c1ccccc1,-2.19%
19,O=C(C1=CCCCC1)N1CCC2(CC1)COC(COc1ccccn1)C2 (stereo not given),0.351%
20,CC(C)N(C)Cc1cnc2n1CCN(C(=O)NC1CCCC1)C2,-1.4%

# Target: Shiga toxin 2 (Escherichia coli O157:H7) (UniProt P09385+P09386)
# Experiment: E. coli 0.157:H7 Shiga Toxin SOP - stx2 screening assay
# Format: functional
# Parameters: scale not given: direction of the effect not stated beside the values
# Settings: 30 µM
row,Compound,Percent Effect
1,CN1CC(c2ccccc2)CC12CCN(C(=O)c1cncc(Cl)c1)CC2 (stereo not given),12.5%
2,Cc1cn2c(n1)CCC(NC(=O)c1cc(C(C)C)no1)C2 (stereo not given),-5.41%
3,Cc1nc2ccccn2c1CN(Cc1cccnc1)CC1CCCO1 (stereo not given),-8.1%
4,CCNC(=O)N1CCN(C(=O)c2cc(Cl)cc3cccnc23)CC1,-11.9%
5,CN(C)S(=O)(=O)N1CCC2(CCCN(Cc3ccc(F)cc3)C2=O)C1 (stereo not given),-20.5%
6,Cc1nc(C)n(CC2CCCN2Cc2cn(-c3ccccc3)nn2)n1 (stereo not given),-8.85%
7,CC(=O)N1CCc2c(nc(-c3ccncc3)nc2N(C)CC(O)CO)C1 (stereo not given),5.83%
8,Cn1ccc(C(=O)NCc2cccc(NC(=O)C3CCC3)c2)cc1=O,-48%
9,O=C(c1cccnc1)N1C[C@@H]2CC[C@H](C1)N(Cc1cccc(Cl)c1F)C2,-10.5%
10,CS(=O)(=O)NC1CCN(C(=O)NCCNc2ccccn2)CC1,19.1%
11,CCC(=O)N(C)CC(=O)Nc1ccc(Br)cn1,-18.8%
12,O=C(NS(=O)(=O)c1ccccc1Cl)c1cccc2c1OCCO2,-2.92%
13,c1ccc(-c2nc(CN3CCc4c(ncn4C4CC4)C3)cs2)cc1,-40.4%
14,COc1cccc(C2CCCN2Cc2nc3c(cnn3C)c(=O)[nH]2)c1 (stereo not given),-6.96%
15,CN(C)C(=O)CN1CCCC2(CCN(c3ccsc3)C2=O)C1 (stereo not given),-21.7%
16,Cc1nn(C)c(C)c1C(=O)N1CCOCC1CC(=O)c1ccco1 (stereo not given),-5.88%
17,CNC(=O)[C@H]1C[C@@H]2CN(C(=O)Nc3ccc(F)cc3)C[C@H]1O2,-24.2%
18,COc1cccc(OCC2CCCN(C3CCN(C(C)=O)CC3)C2)c1 (stereo not given),-0.97%
19,CCOc1ccc(-c2ccnc(CC)n2)cc1C(=O)O,0.242%
20,Cc1cc(C)n(CC2CCCCN2C(=O)c2ccc3c(c2)OCO3)n1 (stereo not given),-5.42%

row,Compound,Percent Effect
1,CCOC(CC)C(=O)NCCC(=O)N1CCN(c2ncccn2)CC1 (stereo not given),-0.0687%
2,COCc1ncc(CN2CCC(Oc3ccccc3OC)CC2)cn1,-1.31%
3,CCc1ccc(CN2CCC3(CC2)CC(N2CCN(C)CC2)CO3)cc1 (stereo not given),1.21%
4,Cc1nn(-c2ccccc2)nc1C(=O)N1CCCC1c1cnn(C)c1 (stereo not given),18.4%
5,CCOc1cccc(C(C)NC(=O)N2CCC(C(N)=O)CC2)c1 (stereo not given),11.2%
6,Cc1nn(C)c(N2CCOCC2)c1CNCc1ccnc(N(C)C)c1,25.6%
7,Cc1ncsc1C(=O)N(C)Cc1cccc(Cl)c1,17.9%
8,CCOc1ccccc1OC1CCN(C(=O)c2nc(=O)[nH][nH]2)CC1,-11.2%
9,O=C(NS(=O)(=O)c1cc(Cl)sc1Cl)c1cccc2c1OCCO2,-6.84%
10,CC(C)N(C)Cc1cn2c(n1)CN(Cc1ccsc1)CC2,-40.8%
11,Cc1ncsc1-c1nnc(C2CCN(CC3CCCCC3)CC2)o1,-22.2%
12,O=C(NC1CCCN(c2ncccn2)C1)c1ccoc1 (stereo not given),-14.5%
13,O=C(NCc1ccco1)[C@H]1C[C@H]2OCC[C@H]2N(S(=O)(=O)C2CC2)C1,-24.1%
14,O=C(NCCc1cccs1)[C@H]1CO[C@H]2CCNC[C@H]2C1,2.12%
15,CN(Cc1ccccc1)CC1(O)CCCN(CC(C)(C)C)C1=O (stereo not given),17.9%
16,Cc1noc([C@@H]2CC[C@@H]3[C@@H](CCN3S(=O)(=O)c3cccnc3)O2)n1,-18.4%
17,CCN(CC(=O)NC)S(=O)(=O)N1CCCCCC1,6.63%
18,CCC(CC)NC(=O)Cn1nc(C)nc1-c1ccccc1,23%
19,O=C(C1=CCCCC1)N1CCC2(CC1)COC(COc1ccccn1)C2 (stereo not given),-19.1%
20,CC(C)N(C)Cc1cnc2n1CCN(C(=O)NC1CCCC1)C2,-28.1%
